Here are results for 16 compounds from PubChem BioAssay.

Assay [1] can be described thus: compound effects on lung adenocarcinoma cell viability – A549, calcein-AM fluorescence, 48 h, basal, profiling panel (AID 1162). The following applies: higher = more signal.
Assay [2] in a line: compound effects on differentiated 3T3-L1 adipocyte viability – cell-based, 3T3-L1 adipocytes, calcein-AM fluorescence, 48 h, basal, profiling panel (AID 1163). The following applies: 3T3-L1 adipocytes viability, higher = more signal.
A short description of assay [3]: compound effects on hepatocellular carcinoma cell viability – HepG2, calcein-AM fluorescence, 48 h, basal, profiling panel (AID 1164). The conditions noted are these: higher = more signal.
Assay [4] can be described thus: compound effects on multiple myeloma cell viability – MM1S, calcein-AM fluorescence, 48 h, basal, profiling panel (AID 1165).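 Also: viability of MM1S multiple myeloma cells under basal unstimulated conditions.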 The following applies: higher = more signal.
Assay [5] in a line: calcein-AM signal in unstimulated myeloma cells – cell-based, calcein-AM fluorescence, 48 h, PK04 Diversity Set, profiling panel (AID 1166).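 Also: cells grown under basal conditions without added stimulus.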 The following applies: RPMI8226 myeloma viability, higher = more signal.
Assay [6] can be described thus: JC-1 mitochondrial signal, unstimulated HepG2 cells – cell-based, JC-1 fluorescence, 24 h, 100 nL compound, profiling panel (AID 1167). The conditions noted are these: HepG2 mitochondrial potential, higher = more signal.
Assay [7] can be described thus: JC-1 mitochondrial signal, unstimulated adipocytes – cell-based, JC-1 fluorescence, 3T3-L1 adipocytes, 24 h, 100 nL compound, profiling panel (AID 1168). The following applies: JC-1 mitochondrial fluorescence, higher = more signal, called active from +8 up or from −8 down.
The nature of assay [8]: JC-1 mitochondrial signal, unstimulated myeloma cells – cell-based, JC-1 fluorescence, RPMI8226, 24 h, 100 nL compound, profiling panel (AID 1169). The following applies: JC-1 mitochondrial potential fluorescence, higher = more signal.
The nature of assay [9]: JC-1 mitochondrial signal, unstimulated MM1S myeloma – cell-based, JC-1 fluorescence, 24 h, 100 nL compound, profiling panel (AID 1170). The conditions noted are these: MM1S mitochondrial potential, higher = more signal.
A short description of assay [10]: resazurin metabolic signal in A549 cells – cell-based, resazurin fluorescence, 24 h, PK04 Diversity Set, profiling panel (AID 1171). The conditions noted are these: A549 viability, higher = more signal, called active from +8 up or from −8 down.

Active and inactive are the calls of the source.
Also: test concentration not given here.

With `CCN1C(=O)[C@H]2[C@H]3[C@H](O)[C@H](O)CC(=NNC(=O)OCc4ccccc4)[C@@H]3CC[C@H]2C1=O`, the z-score in assay [1] was -0.0627; in assay [2] it was 0.0682; in assay [3], -0.131; in [4], -0.0309; in [5], 0.718; in assay [6], -0.653. Also, the z-score in [7] was -1.19 (inactive); in assay [8], -0.118; in [9], -0.458; in [10], -0.32 (inactive).
Regarding `CC(CCC(=O)OC[C@H]1O[C@H](C#Cc2ccccc2)C=C[C@@H]1Oc1ccc(C)cc1)=NO[C@H](C)c1cn([C@@H]2COC[C@H]2O)nn1`, the z-score in [1] is 1.28; in assay [2], 0.0119; in assay [3] it was 0.669; in [4], -1.57; in assay [5], -2; in assay [6], -0.662. Besides, the z-score in [7] is -4.6e-05 (inactive); in assay [8] it was -0.072; in [9] it was -1.1; in assay [10] it was -1.25 (inactive).
Take `C[C@@H](c1ccccc1)N1C(=O)[C@H]2[C@H]3[C@H](O)[C@H](O)CC(=NOCc4ccccc4)[C@@H]3CC[C@H]2C1=O`: the z-score in assay [1] was 0.048; in assay [2], -0.0375; in [3], -0.628; in assay [4], 0.67; in assay [5], -2.15; in assay [6], -0.265. Also, the z-score in assay [7] was -0.985 (inactive); in assay [8], -0.0343; in assay [9], 0.645; in assay [10] it was -0.273 (inactive).
As for `CCOC(=O)[C@H](CC(C)C)NC(=O)CCC1CC(OC(=O)NCc2ccc3c(c2)OCO3)CC2(CCCC(COC(=O)NCCc3ccccc3OC)O2)O1` (stereo not given in full), the z-score in assay [1] is -0.47; in assay [2] it was -0.837; in assay [3], 0.0138; in assay [4], -1.32; in assay [5], -0.312; in assay [6], -0.828. In addition, the z-score is -0.104 (inactive) in assay [7], -0.282 in [8], -0.501 in assay [9] and 1.06 (inactive) in assay [10].
`C=CC[C@@H]1C=C[C@H](ON=CC[C@@H]2C=C[C@H](OC(C)=O)[C@@H](COC(C)=O)O2)[C@@H](CO)O1`: the z-score is 0.452 in assay [1]; -0.5 in assay [2]; 0.347 in assay [3]; 0.114 in assay [4]; -0.445 in assay [5]; 0.169 in [6]. Further, the z-score in assay [7] was -0.01 (inactive); in assay [8], -0.131; in assay [9], -0.838; in [10], -0.286 (inactive).
In the case of `CSCC[C@@H]1NC(=O)CC=C[C@@H](C)COC(=O)[C@H](C)COC1=O`, the z-score in assay [1] is 0.137; in assay [2], 0.641; in assay [3] it was 0.929; in assay [4] it was 0.434; in assay [5] it was 0.798; in assay [6], 1.16. Moreover, the z-score in [7] is 0.766 (inactive); in assay [8], 0.0761; in assay [9], 0.975; in [10] it was -0.365 (inactive).
Turning to `CCc1cc2c(nc1CC)CCN(CCC(C)=NOC[C@@H](C)[C@H](OCc1ccccc1)C(C)C)C2`, the z-score in assay [1] is 1.58; in assay [2], 0.546; in assay [3], 1.43; in assay [4], -2; in assay [5] it was -0.584; in assay [6], 2. Also, the z-score is 1 (inactive) in [7], 0.278 in assay [8], 0.486 in [9] and -0.445 (inactive) in [10].
Regarding `COc1ccc(COC(=O)NN=C2C[C@@H](O)[C@@H](O)[C@@H]3[C@@H]4C(=O)N(Cc5ccccc5)C(=O)[C@@H]4CC[C@@H]23)cc1`, the z-score in [1] was -0.178; in assay [2] it was -0.641; in assay [3], -0.13; in assay [4], 0.458; in assay [5], 1.61; in assay [6], 0.335. Also, the z-score in assay [7] was -0.289 (inactive); in [8], 0.76; in assay [9], -1.46; in [10], 0.399 (inactive).
As to `CON=C(C)CCN1CCCc2nc(C)c(C)cc21`, the z-score in assay [1] is 0.604; in assay [2], 0.542; in assay [3], 0.926; in assay [4], -1.56; in assay [5], -0.0679; in assay [6] it was 0.791. Also, the z-score in assay [7] was -0.195 (inactive); in assay [8], 0.538; in [9], 0.11; in assay [10], 0.161 (inactive).
In the case of `CC(=O)OC[C@H]1O[C@H](CC=NO[C@@H](C)c2cc(-c3c(C)cc(C)cc3C)no2)C=C[C@@H]1OC(C)=O`, the z-score in assay [1] is -0.937; in [2], 0.318; in assay [3], -0.799; in assay [4], 0.267; in assay [5], -1.29; in assay [6], -0.158. The z-score in assay [7] was -0.845 (inactive); in [8], 0.774; in assay [9] it was -0.322; in assay [10] it was -0.0973 (inactive).
Turning to `COc1ccc(-c2cnnc(CCCn3ccnc3-c3ccccc3)n2)cc1`, the z-score is -0.98 in assay [1]; 1.02 in assay [2]; -1.28 in [3]; -1.82 in assay [4]; -2.55 in assay [5]; -1.5 in assay [6]. In addition, the z-score is -0.876 (inactive) in assay [7], -0.87 in [8], -0.543 in [9] and -3.49 (inactive) in [10].
In the case of `CO[C@H]1C[C@@H]2C[C@H](O)CC(CC(=O)O[C@@H](C=CCC(C)C)C[C@@H]3CC[C@H](C)[C@@H](C1)O3)O2`, the z-score in assay [1] is 0.366; in [2], 0.128; in [3] it was 0.341; in [4] it was 0.283; in assay [5], 0.624; in assay [6], -0.427. Further, the z-score in assay [7] is -0.975 (inactive); in [8] it was 0.392; in assay [9], -0.49; in assay [10], -0.0031 (inactive).
As to `CC(=O)OC[C@H]1O[C@H](CC=NO[C@H](C)c2cn([C@@H]3COC[C@H]3O)nn2)C=C[C@@H]1OC(C)=O`, the z-score in [1] was 0.674; in [2], 0.062; in [3], 0.631; in assay [4] it was 0.621; in assay [5], 0.479; in assay [6] it was 0.00468. Moreover, the z-score in [7] was 1.13 (inactive); in assay [8], 0.418; in [9] it was -0.466; in [10] it was -0.145 (inactive).
Consider `C=CC[C@@H]1C=C[C@H](ON=C(C)CCN2CCCc3nc(C)c(C)cc32)[C@@H](CO)O1`, for which the z-score in [1] is 0.226; in assay [2] it was -0.0137; in assay [3] it was 0.0526; in [4], -2.03; in assay [5] it was -1.06; in assay [6], -0.276. Besides, the z-score in [7] was 0.0489 (inactive); in assay [8] it was -0.989; in assay [9] it was -0.455; in assay [10], -0.246 (inactive).
As for `CC(=O)OC[C@H]1O[C@H](CC=NOC[C@@H](O)COCc2ccco2)C=C[C@@H]1OC(C)=O`, the z-score in assay [1] was 1.04; in [2], -0.0657; in assay [3], 0.341; in [4], -0.175; in assay [5], -0.498; in assay [6], 0.186. Also, the z-score was 0.998 (inactive) in [7], -0.198 in [8], -1.01 in [9] and 0.0719 (inactive) in assay [10].
`O=C1C=C[C@@H](O)[C@@H]2[C@@H]3C(=O)N(Cc4ccccc4)C(=O)[C@@H]3CC[C@@H]12`: the z-score is 0.698 in [1]; 0.594 in assay [2]; 1.33 in assay [3]; -0.134 in assay [4]; -0.73 in assay [5]; 1.42 in assay [6]. Moreover, the z-score was -0.125 (inactive) in assay [7], -0.057 in [8], -0.05 in [9] and -0.754 (inactive) in assay [10].
